For assay [1], the target named is CDK3/Cyclin E (Homo sapiens) (UniProt P24864+Q00526). The conditions noted are these: at 1 µM.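 Note: each figure is a mean percent inhibition of the CDK3/cyclin E complex.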
The target in assay [2] is Cyclin-dependent kinase 4 (Homo sapiens) (UniProt P11802). To be noted: at 0.1 µM.
Assay [3] shares this target. To be noted: at 1 µM.
For assay [4], the target named is Cyclin-dependent kinase 5 (Homo sapiens) (UniProt Q00535). To be noted: at 0.1 µM.
Assay [5] shares this target. The conditions noted are these: at 1 µM.
In assay [6] the target is Cyclin-dependent kinase 6 (Homo sapiens) (UniProt Q00534). To be noted: at 0.1 µM.
The target is the same in assay [7]. The conditions noted are these: at 1 µM.
Assay [8] concerns the target Dual specificity protein kinase CLK2 (Homo sapiens) (UniProt P49760). To be noted: at 0.1 µM.
Assay [9] has the same target. To be noted: at 1 µM.
Assay [10] deals with Dual specificity protein kinase CLK3 (Homo sapiens) (UniProt P49761). The conditions noted are these: at 0.1 µM.
Assay [11] has the same target. To be noted: at 1 µM.
Assay [12] has as its target Dual specificity tyrosine-phosphorylation-regulated kinase 1A (Homo sapiens) (UniProt Q13627). To be noted: at 0.1 µM.
For assay [13] the target is unchanged. The conditions noted are these: at 1 µM.
In assay [14] the target is Dual specificity tyrosine-phosphorylation-regulated kinase 1B (Homo sapiens) (UniProt Q9Y463). The conditions noted are these: at 0.1 µM.
Assay [15] shares this target. To be noted: at 1 µM.
The target in assay [16] is T1, Dual specificity tyrosine-phosphorylation-regulated kinase 2 (Homo sapiens) (UniProt Q92630).
T1 sequence (whole entry): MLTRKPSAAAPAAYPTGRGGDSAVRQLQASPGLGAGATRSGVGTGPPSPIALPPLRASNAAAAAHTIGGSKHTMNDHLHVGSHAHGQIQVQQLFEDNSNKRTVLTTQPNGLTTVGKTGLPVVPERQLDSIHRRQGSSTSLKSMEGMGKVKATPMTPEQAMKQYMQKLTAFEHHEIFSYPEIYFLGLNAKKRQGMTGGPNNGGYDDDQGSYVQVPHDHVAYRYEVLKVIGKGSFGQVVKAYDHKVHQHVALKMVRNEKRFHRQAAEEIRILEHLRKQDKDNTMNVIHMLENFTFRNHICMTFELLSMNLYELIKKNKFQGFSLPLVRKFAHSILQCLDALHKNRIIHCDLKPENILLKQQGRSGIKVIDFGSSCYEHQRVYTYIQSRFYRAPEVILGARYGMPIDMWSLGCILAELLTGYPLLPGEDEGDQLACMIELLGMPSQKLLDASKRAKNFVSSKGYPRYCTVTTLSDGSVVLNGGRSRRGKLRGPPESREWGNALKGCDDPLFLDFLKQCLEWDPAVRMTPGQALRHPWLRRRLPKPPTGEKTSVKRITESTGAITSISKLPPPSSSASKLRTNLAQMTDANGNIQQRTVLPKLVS
The conditions noted are these: at 0.1 µM.

Assay [17] has as its target T1, Dual specificity tyrosine-phosphorylation-regulated kinase 2 (Homo sapiens). To be noted: at 1 µM.
Assay [18] deals with Glycogen synthase kinase-3 alpha (Homo sapiens) (UniProt P49840). The conditions noted are these: at 0.1 µM.
Assay [19] has the same target. To be noted: at 1 µM.
Assay [20] has as its target Glycogen synthase kinase-3 beta (Homo sapiens) (UniProt P49841). To be noted: at 0.1 µM.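 Note: values are mean percent inhibition of GSK3B activity, from the GSK Published Kinase Inhibitor Set (PKIS) screening dataset.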

Broadly, the inhibition is the relative decrease from the control value, in per cent.

Chain of Cyclin-dependent kinase 5 (Homo sapiens) (Q00535 whole entry, looked up): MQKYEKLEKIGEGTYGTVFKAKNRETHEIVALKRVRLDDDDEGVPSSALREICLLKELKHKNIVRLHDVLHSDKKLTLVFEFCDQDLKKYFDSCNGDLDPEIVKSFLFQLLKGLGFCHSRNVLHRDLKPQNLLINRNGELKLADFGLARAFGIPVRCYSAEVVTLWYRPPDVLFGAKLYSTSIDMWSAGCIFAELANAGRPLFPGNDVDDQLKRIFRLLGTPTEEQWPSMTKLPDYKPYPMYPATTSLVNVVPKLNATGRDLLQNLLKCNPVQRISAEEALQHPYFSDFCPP
Chain of Dual specificity tyrosine-phosphorylation-regulated kinase 1B (Homo sapiens) (Q9Y463 whole entry, looked up): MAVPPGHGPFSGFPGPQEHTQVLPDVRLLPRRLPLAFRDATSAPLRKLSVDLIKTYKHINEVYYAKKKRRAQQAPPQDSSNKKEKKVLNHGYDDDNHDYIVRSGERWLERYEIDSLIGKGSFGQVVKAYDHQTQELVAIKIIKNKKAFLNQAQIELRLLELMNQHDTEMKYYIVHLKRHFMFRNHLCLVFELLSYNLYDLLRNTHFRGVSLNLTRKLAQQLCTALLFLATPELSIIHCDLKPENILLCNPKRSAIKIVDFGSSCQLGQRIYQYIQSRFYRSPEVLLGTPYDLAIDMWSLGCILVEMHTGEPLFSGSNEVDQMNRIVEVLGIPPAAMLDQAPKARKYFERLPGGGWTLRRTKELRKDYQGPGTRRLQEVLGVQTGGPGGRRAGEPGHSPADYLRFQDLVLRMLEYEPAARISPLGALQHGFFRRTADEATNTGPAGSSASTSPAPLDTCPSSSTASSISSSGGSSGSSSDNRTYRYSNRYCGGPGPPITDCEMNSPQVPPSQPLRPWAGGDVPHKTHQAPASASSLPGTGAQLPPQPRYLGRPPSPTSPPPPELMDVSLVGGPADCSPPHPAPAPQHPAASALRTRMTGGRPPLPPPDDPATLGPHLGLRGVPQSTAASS
Chain of Dual specificity protein kinase CLK3 (Homo sapiens) (P49761 whole entry, looked up): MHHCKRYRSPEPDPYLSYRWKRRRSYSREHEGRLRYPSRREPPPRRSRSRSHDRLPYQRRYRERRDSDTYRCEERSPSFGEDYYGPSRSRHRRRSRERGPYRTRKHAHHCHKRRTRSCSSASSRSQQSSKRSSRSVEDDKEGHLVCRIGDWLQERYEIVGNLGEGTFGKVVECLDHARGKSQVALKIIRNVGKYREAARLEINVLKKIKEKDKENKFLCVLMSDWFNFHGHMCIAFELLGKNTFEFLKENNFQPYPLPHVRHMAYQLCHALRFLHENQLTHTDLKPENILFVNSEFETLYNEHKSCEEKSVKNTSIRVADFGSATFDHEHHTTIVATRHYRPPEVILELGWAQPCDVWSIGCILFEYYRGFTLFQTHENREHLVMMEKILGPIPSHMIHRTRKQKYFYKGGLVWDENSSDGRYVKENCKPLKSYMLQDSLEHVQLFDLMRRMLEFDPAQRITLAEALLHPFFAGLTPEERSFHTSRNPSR
Chain of Cyclin-dependent kinase 4 (Homo sapiens) (P11802 whole entry): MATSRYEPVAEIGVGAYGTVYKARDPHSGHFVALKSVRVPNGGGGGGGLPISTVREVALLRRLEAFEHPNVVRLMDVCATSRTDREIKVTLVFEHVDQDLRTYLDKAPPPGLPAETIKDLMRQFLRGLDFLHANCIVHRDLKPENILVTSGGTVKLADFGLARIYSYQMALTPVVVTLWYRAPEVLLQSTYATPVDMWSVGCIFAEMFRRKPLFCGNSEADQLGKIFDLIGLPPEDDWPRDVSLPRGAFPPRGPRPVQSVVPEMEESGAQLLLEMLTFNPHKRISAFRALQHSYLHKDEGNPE
Chain of Glycogen synthase kinase-3 alpha (Homo sapiens) (P49840 2-483 limits assumed): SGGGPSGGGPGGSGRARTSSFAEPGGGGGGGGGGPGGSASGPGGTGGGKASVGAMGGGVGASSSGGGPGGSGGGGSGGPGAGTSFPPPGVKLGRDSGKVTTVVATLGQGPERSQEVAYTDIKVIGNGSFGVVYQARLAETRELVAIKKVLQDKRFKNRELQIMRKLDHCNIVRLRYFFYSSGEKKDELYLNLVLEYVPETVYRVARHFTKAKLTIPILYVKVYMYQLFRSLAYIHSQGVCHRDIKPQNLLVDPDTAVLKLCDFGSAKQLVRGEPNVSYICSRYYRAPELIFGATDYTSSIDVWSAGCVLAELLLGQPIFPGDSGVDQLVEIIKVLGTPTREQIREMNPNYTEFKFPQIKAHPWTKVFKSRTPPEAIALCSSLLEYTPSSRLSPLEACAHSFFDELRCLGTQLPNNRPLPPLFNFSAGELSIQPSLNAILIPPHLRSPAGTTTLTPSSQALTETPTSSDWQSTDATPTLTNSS
Chain of Cyclin-dependent kinase 6 (Homo sapiens) (Q00534 whole entry): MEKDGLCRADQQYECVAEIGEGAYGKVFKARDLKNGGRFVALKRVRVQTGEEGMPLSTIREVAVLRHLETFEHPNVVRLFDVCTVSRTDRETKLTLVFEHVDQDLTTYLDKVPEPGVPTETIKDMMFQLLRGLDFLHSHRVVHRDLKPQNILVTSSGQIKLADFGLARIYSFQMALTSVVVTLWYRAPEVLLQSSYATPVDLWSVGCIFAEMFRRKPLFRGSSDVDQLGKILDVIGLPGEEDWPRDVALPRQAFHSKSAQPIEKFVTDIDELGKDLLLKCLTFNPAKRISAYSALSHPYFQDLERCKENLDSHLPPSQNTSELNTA
Chain of CDK3/Cyclin E (Homo sapiens) (P24864 whole entry, looked up): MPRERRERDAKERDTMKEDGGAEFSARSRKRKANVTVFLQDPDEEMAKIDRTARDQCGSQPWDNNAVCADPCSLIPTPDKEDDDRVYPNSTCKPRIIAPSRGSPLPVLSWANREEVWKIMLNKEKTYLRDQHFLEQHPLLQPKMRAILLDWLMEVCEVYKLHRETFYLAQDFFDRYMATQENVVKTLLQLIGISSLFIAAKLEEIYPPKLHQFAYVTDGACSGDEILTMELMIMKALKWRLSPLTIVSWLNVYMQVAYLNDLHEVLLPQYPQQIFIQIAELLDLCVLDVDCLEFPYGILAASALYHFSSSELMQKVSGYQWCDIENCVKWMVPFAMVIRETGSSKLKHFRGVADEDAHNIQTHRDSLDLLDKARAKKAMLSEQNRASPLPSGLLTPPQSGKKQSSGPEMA
Chain of CDK3/Cyclin E (Homo sapiens) (Q00526 whole entry, looked up): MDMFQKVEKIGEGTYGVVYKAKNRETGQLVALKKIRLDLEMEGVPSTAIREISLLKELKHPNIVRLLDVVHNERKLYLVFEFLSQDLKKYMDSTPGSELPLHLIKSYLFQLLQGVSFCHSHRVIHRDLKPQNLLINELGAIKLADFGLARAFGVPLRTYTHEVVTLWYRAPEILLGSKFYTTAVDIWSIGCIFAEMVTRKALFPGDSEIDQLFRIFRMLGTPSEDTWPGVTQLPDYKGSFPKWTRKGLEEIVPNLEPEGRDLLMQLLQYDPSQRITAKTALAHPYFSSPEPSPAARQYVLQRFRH
Chain of Dual specificity protein kinase CLK2 (Homo sapiens) (P49760 whole entry, looked up): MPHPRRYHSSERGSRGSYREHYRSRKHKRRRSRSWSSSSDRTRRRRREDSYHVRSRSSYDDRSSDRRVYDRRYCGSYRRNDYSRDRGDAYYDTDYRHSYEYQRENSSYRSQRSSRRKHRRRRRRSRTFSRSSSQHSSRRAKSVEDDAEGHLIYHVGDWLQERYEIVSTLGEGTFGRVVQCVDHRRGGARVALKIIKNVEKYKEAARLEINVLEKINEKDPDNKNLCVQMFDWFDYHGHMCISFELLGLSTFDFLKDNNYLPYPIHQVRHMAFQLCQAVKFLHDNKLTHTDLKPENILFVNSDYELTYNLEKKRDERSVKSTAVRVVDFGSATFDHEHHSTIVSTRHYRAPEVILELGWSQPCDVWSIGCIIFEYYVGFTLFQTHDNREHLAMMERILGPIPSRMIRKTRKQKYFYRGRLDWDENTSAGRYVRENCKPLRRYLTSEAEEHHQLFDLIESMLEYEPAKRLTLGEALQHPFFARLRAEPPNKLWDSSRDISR
Chain of Glycogen synthase kinase-3 beta (Homo sapiens) (P49841 whole entry, looked up): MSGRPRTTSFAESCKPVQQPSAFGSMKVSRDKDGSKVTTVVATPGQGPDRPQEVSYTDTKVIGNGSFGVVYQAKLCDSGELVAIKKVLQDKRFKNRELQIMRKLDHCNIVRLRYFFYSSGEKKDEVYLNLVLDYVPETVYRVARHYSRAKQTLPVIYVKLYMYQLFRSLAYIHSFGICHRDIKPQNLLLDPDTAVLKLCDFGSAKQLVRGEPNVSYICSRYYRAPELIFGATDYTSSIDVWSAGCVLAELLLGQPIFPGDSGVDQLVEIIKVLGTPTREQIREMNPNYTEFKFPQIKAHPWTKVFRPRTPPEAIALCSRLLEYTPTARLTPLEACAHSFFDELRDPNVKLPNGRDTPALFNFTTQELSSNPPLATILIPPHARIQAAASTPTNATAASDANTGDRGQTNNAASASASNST

As to `COc1cc2ncn(-c3cc(OCc4cccs4)c(C(N)=O)s3)c2cc1OC`, the inhibition in [1] was 2.15%; in assay [2], -2.57%; in assay [3], -2.26%; in [4], -2.83%; in assay [5] it was -2.03%; in [6], -5.45%. The inhibition in [7] was -6.37%; in assay [8], 2.46%; in assay [9], 6.46%; in assay [10], -1.61%; in assay [11] it was 0.59%; in [12], -2.96%. Besides, the inhibition in assay [13] is -0.93%; in assay [14], -3.74%; in assay [15] it was -1.79%; in assay [16], 0.17%; in assay [17] it was 4.35%; in assay [18] it was 0.28%. For the same molecule, the inhibition stood at 6.22% in [19] and 0.55% in assay [20].
`NC(=O)c1cc(-c2ccncc2)cc(-c2ccccc2)c1N`: the inhibition in assay [1] was -0.18%; in [2], 2.8%; in assay [3], 2.69%; in assay [4], 0.58%; in [5], 0.44%; in [6], -1.43%. In addition, the inhibition in assay [7] stood at 2.3%; in [8] it was 1.45%; in assay [9], 1.33%; in assay [10] it was 1.22%; in assay [11], 2.34%; in assay [12], 6.65%. The inhibition was 29.2% in assay [13]; 3.05% in [14]; 17.9% in [15]; 3.61% in assay [16]; 4.25% in assay [17]; 3.97% in [18]. The inhibition in [19] came out at 12.7%; in assay [20], 2.53%.
Consider `COc1ccc2cc(-c3c(-c4ccncc4)nc(-c4ccc(S(C)(=O)=O)cc4C)n3C)ccc2c1`, for which the inhibition is -3.73% in assay [1]; 3.77% in assay [2]; 4.56% in assay [3]; 0.42% in assay [4]; -0.58% in assay [5]; 0.01% in assay [6]. Also, the inhibition in assay [7] is 1.21%; in assay [8], 0.85%; in assay [9], -1.59%; in assay [10] it was 1.66%; in [11] it was 2.06%; in assay [12] it was 2.19%. In addition, the inhibition came to 7.68% in [13]; 0.76% in assay [14]; 2.36% in assay [15]; 3.55% in assay [16]; 4.35% in [17]; 2.9% in assay [18]. Moreover, the inhibition is 6.04% in [19] and 2.27% in [20].
Consider `COc1cccc(/C=N/Nc2ncnc3c2cnn3-c2cccc(OC)c2)c1`, for which the inhibition in assay [1] was -2.86%; in assay [2] it was 2.17%; in [3] it was 4.46%; in assay [4], 0.77%; in assay [5], 3.98%; in assay [6] it was -0.23%. The inhibition in assay [7] is 1.15%; in [8], 0.01%; in [9], 0.99%; in [10], 0.55%; in assay [11] it was 1.67%; in assay [12], 3.1%. Moreover, the inhibition in assay [13] was 7.79%; in assay [14] it was -0.79%; in assay [15], 2.23%; in [16], 2.19%; in assay [17], 6.04%; in [18], 14.8%. The values for the inhibition in assay [19] and in assay [20] were 58.1% and 10.3%, respectively.
For the molecule `C/C(Nc1ccc(S(N)(=O)=O)cc1)=C1/C(=O)Nc2ccccc21`, the inhibition in assay [1] stood at 50.1%; in assay [2], 3.5%; in [3], 32%; in assay [4], 8.67%; in assay [5], 44.7%; in assay [6], 37%. The inhibition in assay [7] is 74.7%; in assay [8] it was 0.33%; in assay [9], 2.45%; in assay [10], -0.03%; in assay [11], 1.28%; in [12], 3.02%. Moreover, the inhibition in assay [13] is 11.5%; in [14] it was 2.13%; in assay [15], 12.7%; in assay [16], -1.67%; in assay [17], 3.79%; in [18], 1.25%. Besides, the inhibition in [19] came out at 7.04%; in assay [20], 1.17%.
As for `C[C@@H](Oc1cc(-n2cnc3ccc(OC4CCN(C)CC4)cc32)sc1C(N)=O)c1ccccc1Cl`, the inhibition in [1] is 0.13%; in [2], -0.83%; in [3], -0.3%; in assay [4], -2.91%; in assay [5], -2.26%; in assay [6], -5.27%. Further, the inhibition is -2.7% in assay [7]; 3.05% in assay [8]; 6.53% in assay [9]; -2.76% in assay [10]; -2.38% in assay [11]; -0.72% in assay [12]. In addition, the inhibition is 0.72% in [13]; -4.55% in assay [14]; -3.42% in [15]; 2.47% in assay [16]; 7.45% in assay [17]; -1.18% in [18]. Also, the inhibition is -0.34% in assay [19] and -1.76% in assay [20].
